# Bioassay records: PubChem, Broad Institute
# A selection: hits, their analogues and other compounds. The true share with any hit is near 6.7%.
# T cruzi growth-1 = inhibitors of T. cruzi proliferation; hit rate 5.9% among 77,000; T. cruzi beta-gal in NIH3T3, GalScreen luminescence, 90 h; inhibition, % at 8.34 µM;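 active = mean inhibition above about 93%, with at least 55% of replicates each passing it, limit read from the data, passing the limit was not always enough; inconclusive = only one of those two conditions holds; inactive = neither condition holds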
# C diff growth = inhibitors of Clostridium difficile growth; hit rate 0.25% among 86,000; Clostridium difficile clinical isolate growth, OD600, 24 h; active compounds read low; growth activity, negative = inhibition, % at 16 µg/mL (by protocol);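 active = mean growth activity at or below -80% and every replicate also at or below -80%; inconclusive = mean at or below -80% but some replicate above -80%; inactive = mean growth activity above -80%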;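 note: 0% = DMSO wells and -100% = levofloxacin 16 µg/mL wells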
# Pf Dd2 inh = P. falciparum Dd2 growth inhibition; activity change, % at 10 µM; AID 1159554; SYBR Green, 72 h; active compounds read low; hit rate 2.3% among 94,000; in the data active = activity change below about -80%; inconclusive = no clear call, values can overlap the other calls
# T cruzi growth-2 = inhibitors of T. cruzi proliferation | hit rate 72% among 5,600 | shares compounds with T cruzi growth-1 | T. cruzi beta-gal in NIH3T3, GalScreen luminescence, 90 h | AID 651739 | inhibition, % at 8.35 µM;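 active = mean replicate inhibition above about 95% and at least 55% of replicates individually reaching it, limit read from the data; inconclusive = only one of the two criteria is met; inactive = neither criterion is met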
# T cruzi growth-3 = blocks T. cruzi growth in NIH3T3 host cells; shares compounds with T cruzi growth-1; T. cruzi beta-gal in NIH3T3, GalScreen luminescence, 90 h; inhibition, % at 2.09 µM; hit rate 21% among 5,600; AID 651740;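 active = mean inhibition above about 95%, with at least 55% of replicates also reaching it, limit read from the data; inconclusive = meets just one of the two conditions; inactive = meets neither condition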;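 note: plate controls were neutral control median for no effect and positive control median for full effect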
# NIH3T3 tox = kills mouse NIH/3T3 fibroblasts; shares compounds with T cruzi growth-1; NIH/3T3 viability, CellTiter-Glo ATP luminescence, 90 h; cytotoxicity (signal decrease), % at 8.35 µM; hit rate 14% among 5,600; AID 651742;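 active = mean signal decrease across replicates above about 35% based on untreated-well scatter, with enough replicates individually passing, limit read from the data; inconclusive = no rule stated though some were filed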;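 note: 0% = median of neutral control wells and 100% = median of positive control wells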
# 3T3 cytotox 2 = kills mouse NIH/3T3 fibroblasts; shares compounds with T cruzi growth-1; NIH/3T3 viability, CellTiter-Glo ATP luminescence, 90 h; inhibition, % at 24.9 µM; hit rate 56% among 5,600;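 active = mean loss of cell viability signal at or above a set limit, and enough replicates individually reaching it; inconclusive = meets only the mean limit or only the replicate share; inactive = meets neither condition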;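 note: 0% = median of neutral control wells and 100% = median of positive control wells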
# * = called active by the depositor; ? = inconclusive; nt = no result given.
SMILES,T cruzi growth-1,C diff growth,Pf Dd2 inh,T cruzi growth-2,T cruzi growth-3,NIH3T3 tox,3T3 cytotox 2
CCCC#Cc1cnc2c(c1)C(=O)N([C@@H](C)CO)C[C@H](C)[C@H](CN(C)C(=O)c1ccc(F)cc1)O2,30,-6,-18,nt,nt,nt,nt
COc1ccc(S(=O)(=O)Nc2ccc3c(c2)C(=O)N([C@@H](C)CO)C[C@H](C)[C@H](CN(C)S(=O)(=O)c2ccc(Cl)cc2)OCCCC[C@@H](C)O3)cc1,99*,5,-61,104*,84,10,-23
C[C@@H]1CN([C@H](C)CO)S(=O)(=O)c2ccc(C#CC3CC3)cc2O[C@@H]1CN(C)C(=O)c1cnccn1,19,3,-5,nt,nt,nt,nt
C[C@H]1CN([C@@H](C)CO)S(=O)(=O)c2ccc(-c3cncnc3)cc2O[C@@H]1CN(C)Cc1ccncc1,42,2,-1,nt,nt,nt,nt
O=C(c1cccc(F)c1)N1CC(=O)N2[C@H](CO)[C@H](c3ccc(/C=C/c4ccccc4)cc3)[C@@H]2C1,nt,51,-17,nt,nt,nt,nt
COc1cccc(C#Cc2cnc3c(c2)C(=O)N([C@@H](C)CO)C[C@@H](C)[C@H](CN(C)C(=O)C2CCOCC2)O3)c1,nt,3,-55,nt,nt,nt,nt
C[C@@H]1CN([C@H](C)CO)C(=O)c2cc(NC(=O)CCC(F)(F)F)ccc2O[C@@H](C)CCCCO[C@@H]1CN(C)S(=O)(=O)c1cn(C)cn1,59,2,-4,nt,nt,nt,nt
C[C@@H]1CN([C@@H](C)CO)S(=O)(=O)c2ccc(-c3cccc(F)c3)cc2O[C@@H]1CN(C)C,-6,-4,nt,nt,nt,nt,nt
CCCC#Cc1ccc2c(c1)O[C@H](CN(C)S(=O)(=O)c1cccc(OC)c1)[C@H](C)CN([C@H](C)CO)S2(=O)=O,121*,15,-44,103*,98*,33,25*
O=C(C[C@H]1C[C@@H]2c3cc(NS(=O)(=O)c4ccc(F)cc4)ccc3O[C@@H]2[C@H](CO)O1)NCc1ccc(Oc2ccccc2)cc1,118*,nt,-32,97*,32,-10,79*
C[C@@H]1CN([C@@H](C)CO)C(=O)c2cc(NC(=O)CCCN(C)C)ccc2O[C@@H](C)CCCCO[C@@H]1CN(C)C(=O)Nc1ccc2c(c1)OCO2,nt,-3,-33,nt,nt,nt,nt
C[C@@H]1CCCCO[C@@H](CN(C)Cc2ccc(Cl)c(Cl)c2)[C@H](C)CN([C@H](C)CO)C(=O)c2cc(N(C)C)ccc2O1,99*,nt,-74,106*,79,-1,103*
C[C@@H]1CCCCO[C@@H](CN(C)C(=O)Nc2ccc(C(F)(F)F)cc2)[C@H](C)CN([C@@H](C)CO)C(=O)c2cc(NC(=O)Nc3ccccc3)ccc2O1,nt,-7,-28,nt,nt,nt,nt
C[C@@H]1CN([C@@H](C)CO)C(=O)c2cc(/C=C/c3ccccc3)cnc2O[C@H]1CN(C)S(=O)(=O)c1ccccc1F,123*,0,-48,108*,81,23,?
C[C@H]1CN([C@@H](C)CO)C(=O)c2cc(NS(=O)(=O)c3ccc(F)cc3)ccc2O[C@@H]1CN(C)Cc1ccc(-c2ccccc2)cc1,?,18,24,106*,46,2,103*
C[C@@H]1CN([C@@H](C)CO)C(=O)c2cc(NC(=O)Nc3cccc4ccccc34)ccc2O[C@@H](C)CCCCO[C@H]1CN(C)C(=O)Nc1cccc2ccccc12,8,nt,-9,nt,nt,nt,nt
COc1cccc(NC(=O)N2[C@@H]3CNC[C@H]2C3c2ccc(-c3ccccc3)cc2)c1 (stereo partly specified),nt,4,7,nt,nt,nt,nt
CNC[C@H]1Oc2ncc(-c3cccc(C(=O)N(C)C)c3)cc2C(=O)N([C@H](C)CO)C[C@H]1C,nt,-6,-4,nt,nt,nt,nt
C[C@@H]1CCCCO[C@H](CN(C)CC2CCCCC2)[C@@H](C)CN([C@H](C)CO)C(=O)c2cc(NC(=O)Nc3ccccc3)ccc2O1,109*,10,-58,112*,91,4,95*
C[C@H]1CN([C@@H](C)CO)C(=O)c2cc(C#Cc3cccc(F)c3)cnc2O[C@H]1CN(C)C(=O)C1CCOCC1,74,-7,-8,nt,nt,nt,nt
C[C@H](CO)N1C[C@H](C)[C@H](CN(C)Cc2ccccn2)Oc2cc(-c3ccncc3)ccc2S1(=O)=O,106*,1,-14,89,84,10,28
CC(=O)N(C)C[C@@H]1Oc2cc(C#CCC3CCCC3)ccc2S(=O)(=O)N([C@@H](C)CO)C[C@@H]1C,21,-7,-39,nt,nt,nt,nt
COc1cccc(S(=O)(=O)N(C)C[C@H]2Oc3cc(C4=CCCC4)ccc3S(=O)(=O)N([C@H](C)CO)C[C@@H]2C)c1,94,3,-69,nt,nt,nt,nt
COc1ccc(S(=O)(=O)Nc2ccc3c(c2)C(=O)N([C@@H](C)CO)C[C@@H](C)[C@@H](CN(C)S(=O)(=O)c2ccc(C)cc2)OCCCC[C@@H](C)O3)cc1,nt,nt,-53,nt,nt,nt,nt
CS(=O)(=O)N1CC2(C1)[C@H](c1ccccc1)[C@@H](CO)N2C(=O)C1CCC1,nt,-7,8,nt,nt,nt,nt
SMILES,T cruzi growth-1,C diff growth,Pf Dd2 inh,T cruzi growth-2,T cruzi growth-3,NIH3T3 tox,3T3 cytotox 2
C[C@@H]1CN([C@H](C)CO)C(=O)c2cc(NC(=O)Nc3cccc4ccccc34)ccc2O[C@@H](C)CCCCO[C@H]1CN(C)Cc1ccccc1,111*,59,?,92,105*,34,107*
CN(C)CC(=O)N1[C@@H](CO)[C@@H](c2ccccc2)C12CN(C(=O)c1cccc(F)c1)C2,nt,2,10,nt,nt,nt,nt
O=C(NC1CCCC1)N1CCCCN2[C@H](CO)[C@H](c3ccc(-c4ccccc4)cc3)[C@H]2C1,104*,3,-20,84,86,2,104*
C[C@H]1CCCCO[C@@H](CN(C)C)[C@@H](C)CN([C@@H](C)CO)C(=O)c2cc(NC(=O)Cc3ccccc3)ccc2O1,65,1,-10,nt,nt,nt,nt
C[C@@H]1CN([C@@H](C)CO)C(=O)c2cc(NS(=O)(=O)c3ccc(Cl)cc3)ccc2O[C@@H](C)CCCCO[C@@H]1CN(C)Cc1ccc(C(=O)O)cc1,12,-4,-53,nt,nt,nt,nt
CN(C)CC(=O)N1[C@@H]2c3ccc(C4=CCCC4)c(=O)n3C[C@H]1[C@H](CO)[C@H]2C(=O)NCC1CC1,11,-1,2,nt,nt,nt,nt
C[C@@H]1CN([C@@H](C)CO)C(=O)c2cc(NS(=O)(=O)c3ccc(Cl)cc3)ccc2O[C@H]1CN(C)Cc1ccc2c(c1)OCO2,69,1,3,nt,nt,nt,nt
C[C@@H]1CN([C@@H](C)CO)C(=O)c2cc(NC(=O)C3CC3)ccc2O[C@@H]1CN(C)S(C)(=O)=O,14,1,5,nt,nt,nt,nt
CCCNC(=O)C[C@H]1CC[C@@H]2[C@@H](COc3ccc(NC(=O)Cc4ccccc4)cc3C(=O)N2C)O1,-2,-6,6,nt,nt,nt,nt
